Assay outcomes from PubChem.
Only some compounds are listed: those with a hit (about 2.6% of all), similar ones and a draw of the others.
PAD4 inh – blocks human protein arginine deiminase 4 | Q9UM07 | recombinant PAD4, RCA probe fluorescence polarization | inhibition, % at 6.36 µM | hit rate 0.41% among 330,000 | AID 485272;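 active means percent inhibition above a cutoff equal to the mean of all tested compounds plus 3 SD, cut at about 15% in these data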;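 further: 0% = PAD4 with RCA probe and DMSO and 100% = probe without PAD4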
SIAE inh – inhibitors of human sialic acid acetylesterase SIAE; inhibition, % at 9.66 µM; SIAE FP-Rh probe binding, fluorescence polarization; AID 1053197; Q9HAT2; hit rate 0.69% among 370,000;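 active means inhibition above a cutoff: mean of compounds within the control limits plus 3 SD of those, cut at about 17% in these data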;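 further: 0% = plate median of compound wells and 100% = probe without SIAE protein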
Fam108B counter – blocks mouse Fam108B hydrolase in RBBP9 counter-screen; recombinant Fam108B, FP-Rh probe fluorescence polarization; inhibition, % at 9.51 µM; hit rate 0.33% among 300,000; AID 1947;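 active means inhibition above the screen mean inhibition plus 3 SD, computed separately per campaign, cut at about 18% in these data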;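 further: inhibitors lower polarization as less probe binds the enzyme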
TCR-CD3 inh – inhibitors of human TCR-CD3 interaction; hit rate 0.37% among 360,000; TAMRA-labeled TCR probe fluorescence, biochemical; AID 651800; inhibition, % at 9.4 µM; in the data active means inhibition above about 19%;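 further: recombinant mutant TCR 2C K166C tagged with TAMRA read by polarization; 0% = receptor in buffer alone and 100% = receptor with positive control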
PRMT1 FP inh – inhibitors of human PRMT1; Q99873; recombinant PRMT1, activity-based probe fluorescence polarization; inhibition, % at 2.79 µM; hit rate 1.3% among 370,000;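 active means inhibition above about 21% made by adding two undisclosed values, limit read from the data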
PME-1 primary – PME-1 (human) inhibition | recombinant PME-1, FP-Rh probe fluorescence polarization | AID 2130 | Q9Y570 | hit rate 0.53% among 320,000 | inhibition, % at 5.9 µM;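 active means inhibition above the campaign mean of all compounds plus 3 SD, cut at about 26% in these data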;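 further: competitive labeling of PME-1 active site by serine hydrolase directed probe; 0% = PME-1 with DMSO and 100% = wells lacking PME-1 enzyme; inhibitors block probe labeling so polarization falls and inhibition rises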
Target sequence (Q9Y570 whole entry, looked up): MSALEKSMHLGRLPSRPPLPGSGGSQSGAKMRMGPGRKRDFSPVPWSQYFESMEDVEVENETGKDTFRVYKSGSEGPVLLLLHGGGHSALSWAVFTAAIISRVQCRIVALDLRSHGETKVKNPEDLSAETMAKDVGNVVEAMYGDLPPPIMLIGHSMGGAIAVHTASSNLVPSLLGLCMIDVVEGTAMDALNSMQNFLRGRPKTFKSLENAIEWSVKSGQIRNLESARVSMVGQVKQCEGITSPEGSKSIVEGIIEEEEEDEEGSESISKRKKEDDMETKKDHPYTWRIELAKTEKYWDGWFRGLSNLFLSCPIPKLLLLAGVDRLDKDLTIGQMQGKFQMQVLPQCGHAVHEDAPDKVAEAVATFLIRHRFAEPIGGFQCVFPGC
Fam108b confirm – confirmation of mouse Fam108b serine hydrolase inhibitors; shares compounds with Fam108B counter; hit rate 44% among 930; inhibition, % at 9.51 µM; AID 1978; recombinant Fam108b, FP-Rh probe fluorescence polarization;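 active means inhibition above a limit from the primary screen, the mean over all compounds plus 3 SD, cut at about 19% in these data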;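 further: 0% = median of active Fam108b wells and 100% = catalytically dead S170A mutant; inhibitors free the probe so polarization falls as inhibition rises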
Fam108b inh – inhibits mouse Fam108b in gel-based ABPP. shares compounds with Fam108B counter. recombinant Fam108b, fluorophosphonate probe. inhibition, % at 20 µM. hit rate 44% among 260. AID 588649; in the data active means inhibition above about 40%
The depositor's hits bear a star; x = no result given.

SMILES	PAD4 inh	SIAE inh	Fam108B counter	TCR-CD3 inh	PRMT1 FP inh	PME-1 primary	Fam108b confirm	others
COc1ccccc1NC(=O)OCCCN1CCC2(CCC(C)CC2)C1=O (stereo not given)	x	10	x	x	1	x	x
NNc1nc2c(-c3ccc(Cl)cc3)nnn2c2ccccc12	-6	-3	55*	-2	-1	-16	65*	Fam108b inh=0
COc1ccc(-c2cc(C(=O)NN=Cc3ccc(O)c(OC)c3)[nH]n2)cc1	x	0	x	x	-2	x	x
CCc1ccc2c(c1)C1(NN=C(c3ccc(C)cc3)S1)C(=O)N2 (stereo not given)	-6	3	13	3	13	20	x
CN(CCOC(=O)CC1C=CCC1)C1CN(Cc2cn(Cc3ccccc3Cl)nn2)S(=O)(=O)C1 (stereo not given)	x	-4	x	x	-2	x	x
O=C(CN1C(=O)S/C(=C\c2ccc(Cl)cc2)C1=O)NC1C=CS(=O)(=O)C1 (stereo not given)	2	-10	-2	-4	6	1	x
CCOC(=O)c1ccc(Nc2cc(C)nc(-c3ccccc3)n2)cc1	-5	-17	18*	-4	1	-26	-13
Cc1c(NC(=O)Nc2ccc(Cl)c(Cl)c2)sc(=S)n1C	1	2	32*	-12	16	30*	25*
CCOC(=O)C1CCCN(C(=O)c2ccc(-c3ccc([N+](=O)[O-])cc3)o2)C1 (stereo not given)	-4	-1	-1	0	24*	-3	x
COc1ccc(OC)c(Nc2nc(-c3sc(NC(=O)c4ccccc4)nc3C)cs2)c1	-14	x	19*	x	x	21	16
CC(=O)NC1(c2nnnn2CCOC(=O)Nc2ccc(Cl)cc2)CCCC1	1	0	0	-3	-6	0	x
COc1ccc(C=NNC(=O)c2ccc(O)cc2)cc1CN1CCCc2ccccc21	x	x	x	x	x	x	x	Fam108b inh=90*
O=C(OCC#CCSc1nnc(-c2cccc3ccccc23)o1)c1cccc(C(F)(F)F)c1	x	2	x	x	0	x	x
O=C(O)C1Nc2c(Cl)cc(Cl)cc2C2C=CCC12 (stereo not given)	-4	x	33*	x	x	-6	24*
Cc1ccc(NC(=O)CC(=O)c2ccc([N+](=O)[O-])cc2)cc1S(=O)(=O)Nc1cccc(Cl)c1	-1	-41	25*	5	-2	9	14
O=C(O)c1cc(N/N=C/c2c(O)ccc3ccccc23)ccc1Cl	7	4	19*	7	10	31*	19*
CCOc1ccc(-c2csc(N3CCC(C(N)=O)CC3)n2)cc1	x	-3	x	x	-1	x	x
Cc1cc(C(C#N)c2ccc(Cl)cc2)c(Cl)cc1NC(=O)c1cc(I)cc(I)c1O (stereo not given)	-3	6	25*	-6	4	40*	42*	Fam108b inh=45*
CCn1c2ccccc2c2cc(NC(=O)c3ccc([N+](=O)[O-])cc3)ccc21	1	0	25*	-4	1	5	-1
COC(=O)C1CCCN(C(=O)C2CCN(S(=O)(=O)c3ccc([N+](=O)[O-])cc3)CC2)C1 (stereo not given)	x	-2	x	x	0	x	x
O=C(O)c1ccc2c(c1)C(=O)/C(=C\c1ccco1)C2=O	11	-6	18*	3	34*	-33	13
CS(=O)(=O)c1ccc(C(=O)Nc2ccc(-c3nc4ccccc4[nH]3)cc2)cc1	-14	-14	-9	8	2	-20	x
O=C(O)c1ccc(NC(=O)c2cccc(C(=O)Nc3ccc(C(=O)O)cc3)n2)cc1	5	8	21*	-10	4	22	13
Oc1ccc(N=Cc2ccc(O)c(O)c2)cc1	1	x	36*	x	x	47*	1
CCOC(=O)c1c(NC(=O)/C=C/c2ccc3c(c2)OCO3)sc(C)c1CC	-8	4	82*	13	-1	-30	-7
SMILES	PAD4 inh	SIAE inh	Fam108B counter	TCR-CD3 inh	PRMT1 FP inh	PME-1 primary	Fam108b confirm	others
CC1(C)CC(=O)C2=C(C1)OC(N)=C(C#N)C2c1ccccc1 (stereo not given)	1	3	-3	6	-2	5	x
O=C(N/N=C/c1cccnc1)c1ccc(O)cc1	-1	5	0	8	-3	-2	x
Cc1oc2c(c1C(=O)c1ccccc1)C(=O)C(=O)c1ccccc1-2	74*	3	55*	-6	4	29*	35*	Fam108b inh=25
NC1=C(Br)C(=O)c2ncccc2C1=O	x	2	x	-1	10	x	x
NNc1nc2c(-c3ccc(F)cc3)nnn2c2ccccc12	-5	2	26*	-4	0	5	9
O=C(CSc1nc2ccccc2o1)c1cc2ccccc2oc1=O	-9	2	5	-3	10	-3	x
Cc1cc(/C=C(/C#N)c2nc3ccccc3[nH]2)c(C)n1-c1cccc([N+](=O)[O-])c1	-4	-10	25*	9	-2	7	-11
O=C(N/N=C/c1ccc(-c2ccc(S(=O)(=O)Nc3ncccn3)cc2)o1)c1cc2ccccc2cc1O	-4	10	24*	18	17	-3	20*
COC(=O)C1=C(NC(=O)COc2ccc3ccccc3c2)CCS1	1	5	6	-1	1	-6	x
COC(=O)[C@H]1C[C@@]2(N3CCCC3)c3ccccc3N(C(=O)OC(C)(C)C)[C@H]2N1C(=O)OC(C)(C)C	x	-5	x	x	1	x	x
Nc1ccc2nc(CCc3ccccc3)[nH]c2c1	-3	2	-3	0	0	-3	x
C[C@@H]1OCN(C)[C@H]2C[C@H]3c4[nH]c5cccc(-c6ccccc6)c5c4CCN3C[C@@H]12	x	-8	x	x	-1	x	x
CC(C)C(C(=O)O)N1C(=O)/C(=C/C=C/c2ccco2)SC1=S (stereo not given)	-5	x	38*	x	x	-30	0
COc1cc(/C=N/n2c(-c3ccc4c(c3)NC(=O)CO4)csc2=Nc2cccc(C)c2)ccc1O	4	41*	21*	-6	3	9	8
C=CCN1C(=O)[C@@H](CC(=O)NCCCC)[C@]2(C(=O)OCC)CCCCC/C=C/12	x	-4	x	x	4	x	x
COc1ccc(NC(=O)Nc2sc(=S)n(C)c2C)cc1	-1	7	2	-2	0	6	x
Cc1csc(NC(=O)c2ccc(COc3ccc(Cl)c(Cl)c3)o2)n1	x	-7	x	x	2	x	x
COc1ccccc1NC(=O)NNC(=O)c1ccc2ccccc2c1	x	4	x	-4	5	x	x
CCOC(=O)C1CCCN(C(=O)Cn2sc3nc(C)cc(C)c3c2=O)C1 (stereo not given)	1	x	4	x	x	-1	x
COc1cc(/C=N/NC(=O)c2ccc(CN3C(=O)c4cccc5cccc3c45)cc2)cc(OC)c1O	-2	12	31*	0	2	17	22*
CSC1=NSC2=NC(=O)/C(=C/c3coc4ccccc4c3=O)C(=N)N12	-25	-29	41*	-9	17	13	52*	Fam108b inh=0
